Screening results from PubChem BioAssay.
A selection: hits, their analogues and other compounds. The true share with any hit is near 11%.
HCV inh = qHTS Assay for Inhibitors of Hepatitis C Virus (HCV). Potency, µM (top dose mostly 41.8 µM), actives largely listed as inhibitors. actives 3.4% (n = 340,000). Huh7.5.1 HCVcc-Cre infection, luciferase reporter, 44 h
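Cells seeded at 1,000/well and cultured 4 h, then compounds added followed by HCVcc-Cre virus (~0.5 moi). After 44 h further culture, luciferase substrate was added, plates held 15 min at room temperature, and luminescence read for 15 sec.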
Vaccinia mCherry = qHTS for Stage-Specific Inhibitors of Vaccinia Orthopoxvirus: mCherry Reporter Primary qHTS. Vaccinia virus mCherry reporter infection, fluorescence. Potency, µM (doses to about 36.5 µM), usual class: inhibitors. actives 0.63% (n = 310,000). AID 720579, 2013; calls by dose curve; tested in A549 cells; also: nearly all actives have a fitted effect of over 35% in size
Pf growth 96h = Primary qHTS for delayed death inhibitors of the malarial parasite plastid, 96 hour incubation | P. falciparum luciferase reporter growth, 96 h | Potency, µM (series often up to 28.7 µM), hits mostly inhibitors | actives 6.9% (n = 320,000)
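Cell-based qHTS: luciferase-tagged P. falciparum in erythrocytes (2% hematocrit, 0.05% parasitemia final) incubated with compounds for 96 hours, 37 C, 5% CO2; luciferase detection reagent then added and luminescence measured.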
Pf growth 48h = Primary qHTS for delayed death inhibitors of the malarial parasite plastid, 48 hour incubation; P. falciparum luciferase growth in erythrocytes, 48 h; Potency, µM (doses to about 28.7 µM), usual class: inhibitors; actives 5.9% (n = 310,000)
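Parasite viability was followed by luminescence of a genomically integrated firefly luciferase. Cultures held 0.1% parasitemia at 2% hematocrit (final), incubated under 5% CO2 at 37 C.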
NS1 inh = qHTS Assay for Inhibitors of Influenza NS1 Protein Function; Potency, µM (doses to about 46.1 µM); actives 0.4% (n = 270,000); calls by dose curve; also: actives are rising curves; nearly all actives have a fitted effect of over 50% in size
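Read-out: OD600 growth recovery of NS1-expressing budding yeast. Cells grown overnight at 30C in -URA glucose medium, washed, resuspended and diluted 1:100 in 2% galactose assay medium, pH 6.0. Same strain lacking NS1 served as positive control.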
VACV Venus inh = qHTS for Stage-Specific Inhibitors of Vaccinia Orthopoxvirus: Venus Reporter Primary qHTS. actives 0.46% (n = 330,000). Potency, µM (top dose mostly 36.5 µM), most hits filed as inhibitors. Vaccinia virus Venus reporter expression, fluorescence; calls by dose curve; tested in A549 cells; also: nearly all actives have a fitted effect of over 30% in size
Of the large screens only hits and unclear results are named; the others gave an inactive call. Unless noted, calls follow the shape of the dose curve; as a rule, active = well fitted inhibition curve with a large enough effect; inconclusive = small, poorly fitted or top-dose-only effect, or another doubt; inactive = no such curve, though single readings can be large or run the other way.

CCOC(=O)c1cc(C(=O)Nc2sc3c(c2C#N)CCCC3)nn1C	none
COc1ccc(OC)c(S(=O)(=O)Nc2cccc3c(O)cccc23)c1	none (no result: Vaccinia mCherry, Pf growth 96h, Pf growth 48h, NS1 inh, VACV Venus inh)
COC(=O)C1CCN(C(=O)CCC2CCCCC2)CC1	none (no result: Pf growth 96h)
CCOC(=O)c1[nH]c(C)c(C(=O)OCc2ccccc2F)c1C	HCV inh 3.2µM, Vaccinia mCherry inconclusive, VACV Venus inh inconclusive
O=C(c1cccc(C(F)(F)F)c1)N1CCc2c([nH]c3ccccc23)C1C(F)(F)F (configuration not stated)	Pf growth 96h 11.7µM, Pf growth 48h 8.28µM
c1ccc(CSc2ccc3nnc(-c4ccccn4)n3n2)cc1	Pf growth 96h inconclusive, Pf growth 48h inconclusive (no result: NS1 inh)
O=C(/C=C/c1ccccc1[N+](=O)[O-])Nc1cccc(S(=O)(=O)NC2=NCCCCC2)c1	HCV inh 3.2µM (no result: Pf growth 96h, Pf growth 48h, NS1 inh)
Cc1ccc(C)c(NC(=O)c2ccc3c(c2)N(Cc2ccc(F)cc2)C(=O)CS3=O)c1 (configuration not stated)	HCV inh inconclusive, Pf growth 48h 3.29µM, NS1 inh inconclusive
CCOP(=O)(OCC)C(CC)N1CCOCC1 (configuration not stated)	none (no result: Vaccinia mCherry, Pf growth 48h)
CN(C)C(C)(C)C#CCC(c1ccccc1)c1ccccc1	Vaccinia mCherry inconclusive, Pf growth 96h inconclusive, Pf growth 48h 9.28µM
S=c1[nH]nc(CN2CCCCC2)n1Cc1ccccc1	Pf growth 48h 3.7µM
CCCCN1C[C@H](CO)Oc2cccc(F)c2S1(=O)=O	HCV inh 0.56µM (no result: Pf growth 96h, Pf growth 48h, NS1 inh)
COc1ccc(N(Cc2cc3cc(OC)ccc3[nH]c2=O)S(=O)(=O)c2ccc(NC(C)=O)cc2)cc1	HCV inh inconclusive, Pf growth 96h 9.3µM, Pf growth 48h 2.3µM (no result: Vaccinia mCherry, VACV Venus inh)
CC(=O)c1c(C)[nH]c(C(=O)OCc2cccc(Cl)c2)c1C	HCV inh 11µM, Vaccinia mCherry inconclusive (no result: NS1 inh)
COc1ccc([C@@H]2CC(=O)c3c(O)cc(O[C@@H]4OC(CO[C@@H]5OC(C)[C@H](O)[C@@H](O)[C@H]5O)[C@@H](O)[C@H](O)[C@H]4O)cc3O2)cc1O (some centres not stated)	HCV inh inconclusive (no result: Pf growth 96h, Pf growth 48h, NS1 inh)
Cc1nc2ncnn2c(N2CCN(C(c3ccccc3)c3ccccc3)CC2)c1C	HCV inh inconclusive, Pf growth 96h 0.37µM, Pf growth 48h inconclusive (no result: Vaccinia mCherry, VACV Venus inh)
O=C(CC1S/C(=N/N=C/c2c[nH]c3ccccc23)NC1=O)Nc1ccccc1 (configuration not stated)	none
COc1ccccc1-c1c(C(F)(F)F)oc2cc(OCC(=O)Nc3ccccc3C(F)(F)F)ccc2c1=O	Pf growth 96h 5.2µM, Pf growth 48h inconclusive
Cc1ccc2cc(CN(Cc3ccco3)C(=S)NCC3CCCO3)c(=O)[nH]c2c1 (configuration not stated)	Pf growth 96h 3.7µM
c1ccc(Nc2nc(N3CCCC3)nc(N3CCCC3)n2)cc1	HCV inh inconclusive, Pf growth 96h 11.7µM (no result: Vaccinia mCherry, Pf growth 48h, VACV Venus inh)
CC[C@@]1(O)C[C@H](O[C@H]2C[C@@H](N(C)C)[C@@H](O[C@H]3C[C@@H](O)[C@@H](O[C@H]4CCC(=O)[C@@H](C)O4)[C@@H](C)O3)[C@@H](C)O2)c2c(cc3c(c2O)C(=O)c2c(O)cccc2C3=O)[C@H]1C(=O)OC	Pf growth 96h 0.0601µM, Pf growth 48h 0.0849µM (no result: HCV inh, Vaccinia mCherry, NS1 inh, VACV Venus inh)
O=[N+]([O-])c1cc([N+](=O)[O-])c(Oc2cc(F)cc(F)c2)cc1NN1CCCCC1	Vaccinia mCherry inconclusive, VACV Venus inh inconclusive (no result: NS1 inh)
Cc1oc(-c2cccs2)nc1CN1CCN(CC(C)C)C(CCO)C1 (configuration not stated)	Pf growth 96h 1.9µM
O=C(CCN1CCOCC1)NNC(=O)/C(=C/c1ccccc1)NC(=O)c1ccccc1	none (no result: NS1 inh)
O=C(Nc1ccc(Br)cc1)C1C2C=CC3(O2)C1C(=O)N(CCN1CCCCC1)C3C(=O)NC1CCCCC1 (configuration not stated)	HCV inh inconclusive, Pf growth 96h inconclusive, Pf growth 48h inconclusive
O=C(Cn1cc(C(F)(F)F)cc(Cl)c1=O)Nc1cccc(S(=O)(=O)N2CCCCC2)c1	Pf growth 48h inconclusive (no result: Vaccinia mCherry, NS1 inh, VACV Venus inh)
CCCCN(C/C=C/c1ccccc1OC)Cc1ccccc1	Pf growth 96h 8.3µM, Pf growth 48h inconclusive
O=C(c1ccco1)N1CCN(Cc2ccc(Cl)cc2)CC1	Pf growth 48h inconclusive, VACV Venus inh inconclusive (no result: Vaccinia mCherry)
CCn1c(NC(=O)/C=C/c2ccc(F)cc2)nc2ccccc21	HCV inh inconclusive, Vaccinia mCherry inconclusive, Pf growth 96h inconclusive, Pf growth 48h 12µM
COc1cccc(-c2nnc3n2N=C(c2cc(OC)ccc2OC)CS3)c1	HCV inh 10µM, Pf growth 96h inconclusive, Pf growth 48h inconclusive (no result: Vaccinia mCherry, VACV Venus inh)
CCOC(=O)N1CCN(C(=O)Cn2ccc3ccccc3c2=O)CC1	Pf growth 96h inconclusive
Cc1ccc(N(CC2CO2)S(=O)(=O)c2ccc([N+](=O)[O-])cc2)cc1 (configuration not stated)	none
CCOCCCNC(=O)c1cc2c(=O)n(CC)c3ccccc3c2s1	HCV inh inconclusive (no result: Vaccinia mCherry, VACV Venus inh)
Cc1cc(Nc2cccc(C(F)(F)F)c2)n2nc(C)nc2n1	Pf growth 48h inconclusive, VACV Venus inh 10µM (no result: Vaccinia mCherry)
C=CCCC1CN(CCCC)S(=O)(=O)c2c(F)cccc2O1 (configuration not stated)	none (no result: Pf growth 96h, Pf growth 48h, NS1 inh)
CCc1cc(C(=O)c2ccc(Br)cc2)c(NC(=O)CN(CC)CC)s1	Pf growth 96h 8.3µM, Pf growth 48h 5.9µM (no result: Vaccinia mCherry, VACV Venus inh)
CC(=O)Nc1ccc(CN2CCc3c([nH]c4ccccc34)C2c2ccccn2)cc1 (configuration not stated)	Vaccinia mCherry inconclusive, Pf growth 48h inconclusive
COC(=O)c1ccc(Cn2cc([N+](=O)[O-])cn2)cc1	none
O=C(Cc1ccccc1)OCCN1CCOCC1	Pf growth 96h inconclusive
ON=C1c2ccccc2-c2ccc(Br)cc21	HCV inh inconclusive (no result: Pf growth 96h, Pf growth 48h, NS1 inh)
Cc1ccc(NC(=O)CCN2C(=O)c3ccncc3C2=O)cc1	none
COc1ccc(N2CCN(C(=O)c3[nH]c4ccc(OC)cc4c3C)CC2)cc1	none
CCCc1nc(SCC(=O)NCc2ccc3c(c2)OCO3)c2c(=O)n(C)c(=O)n(C)c2n1	none (no result: HCV inh, Vaccinia mCherry, Pf growth 96h, Pf growth 48h, VACV Venus inh)
NC(=S)N/N=C\c1ccccc1OCc1ccccc1	HCV inh inconclusive, Vaccinia mCherry inconclusive, Pf growth 96h inconclusive, VACV Venus inh 2.51µM
Cc1ccc(N/C(CSC(N)=O)=N\S(=O)(=O)c2ccc(C)cc2)cc1	none (no result: Vaccinia mCherry, Pf growth 96h, Pf growth 48h, VACV Venus inh)
CCOC(=O)Nc1ccc2c(c1)N(CCCN(C)C)c1ccccc1CC2	HCV inh inconclusive, Pf growth 96h 13.1µM, Pf growth 48h inconclusive (no result: Vaccinia mCherry, VACV Venus inh)
